# In PubChem BioAssay (NCATS):
# Values without a mark were called inactive. Results filed as inconclusive are left out. Calls of active or inactive are those of the source. Unless noted, the call rests on the fitted dose curve; in most records, active means well fitted curve in the direction sought with a large enough effect; inconclusive means small, poorly fitted or top-dose-only effect, or another doubt; inactive means no such curve, though single readings can be large; an effect the other way counts as inactive or inconclusive.
# Tests used:
# [1] = target: Lysosomal acid glucosylceramidase (Homo sapiens) (UniProt P04062); assay: Glucocerebrosidase-p2 (AID 348; in the data active means potency below about 10 µM; further: potency means the concentration at half of the fitted maximal effect); settings: purified GBA, blue fluorogenic substrate, 40 min
# Summary of the method: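 Compounds titrated from 0.6 nM upwards against 0.2 nM enzyme in pH 5.9 citric acid/KH2PO4, taurocholate, tween-20; blue fluorogenic substrate 80 uM, 40 min room temperature, stopped and read Ex 365/Em 440 for AC50.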
# [2] = target: Cytochrome P450 1A2 (Homo sapiens) (UniProt P05177); assay: p450-cyp1a2 (AID 410; calls by dose curve; further: potency means the concentration at half of the fitted maximal effect)
# Summary of the method: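 Human CYP1A2 (20nM) demethylated Luciferin-ME at its Km (100uM) in 100mM KPO4. After 10 min compound preincubation, NADPH regeneration ran the reaction 60 min at room temperature. Luciferin was read by luminescence, normalized to 57 uM furafylline.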
# [3] = target: Glucocorticoid receptor (Homo sapiens) (UniProt P04150); assay: GR-GFP Redistribution (AID 450;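 active means compounds whose dose series gives a full or clear partial fitted curve of increased nuclear translocation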; further: potency means the concentration at half of the fitted maximal effect); settings: U2OS GR-GFP nuclear translocation, laser cytometry, 2 h
# [4] = target: Glucocorticoid receptor (Homo sapiens) (UniProt P04150); assay: GR-EFC Redistribution (AID 451; calls by dose curve; further: potency means the concentration at half of the fitted maximal effect); settings: CHO-K1 GR-EFC translocation, beta-gal luminescence, 2 h
# Summary of the method: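 CHO-K1 cells expressing nuclear EA and GR-ED fragments of b-gal; compounds titrated up to 46 uM final, 2 h at 37 C. GR nuclear translocation read as complemented b-gal luminescence after 1 h RT detection.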
# [5] = target: Mitogen-activated protein kinase 10 (Mus musculus) (UniProt Q61831); assay: JNK3 AlphaScreen Assay (AID 530; active means well fitted curve in either direction with a large enough effect, not every such curve was filed as active;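 further: kinase came from lysate of stimulated human HepG2 cells; signal reports phosphorylation of biotinylated GST-cJun 1-79 at Ser73 with 10 µM ATP; on the % scale 0 is the no-effect control and ±100 the full control effect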)
# Summary of the method: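 qHTS format: compounds tested as titrations against IL-1beta/TNF-alpha-activated HepG2 lysate JNK3 with biotin-GST-cJun substrate and 10 uM ATP at room temperature. Loss of anti-phospho-cJun AlphaScreen signal indicates inhibition.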
# [6] = target: Cytochrome P450 3A4 (Homo sapiens) (UniProt P08684); assay: qHTS Assay for Inhibitors and Substrates of Cytochrome P450 3A4 (AID 884); further: potency means the concentration at half of the fitted maximal effect; nearly all actives have a fitted effect of over 50% in size
# Summary of the method: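 20 nM human CYP3A4 with 25 uM Luciferin-PPXE (at KM) in 200 mM KPO4, preincubated 10 min with compound; NADPH regeneration started a 60 min RT reaction. Luciferin detected by luminescence, normalized to 57 uM ketoconazole as full inhibition.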
# [7] = target: Cytochrome P450 3A4 (Homo sapiens) (UniProt P08684); assay: qHTS Assay for Activators of Cytochrome P450 3A4 (AID 885); further: nearly all actives have a fitted effect of over 65% in size
# Summary of the method: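 Quantitative HTS format: compounds preincubated with 20nM human CYP3A4 and Luciferin-PPXE substrate at KM, reaction started by NADPH regeneration, stopped after 60 min, luciferase luminescence read 20 min later.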
# [8] = target: Cytochrome P450 2C19 (Homo sapiens) (UniProt P33261); assay: qHTS Assay for Inhibitors and Substrates of Cytochrome P450 2C19 (AID 899); further: potency means the concentration at half of the fitted maximal effect; nearly all actives have a fitted effect of over 60% in size
# Summary of the method: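 5 nM human CYP2C19 with 10uM Luciferin-H EGE (at KM) in 50mM KPO4, compound preincubated 10 min at 37C, then NADPH regeneration for 60 min at 37C. Luciferin read by luminescence after detection reagent; normalized to 57uM ketoconazole as full inhibition.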
# [9] = target: Dual specificity protein kinase CLK4 (Homo sapiens) (UniProt Q9HAZ1); assay: qHTS Assay for Inhibitors of CDC-like Kinase 4 (Kinase-Glo Assay) (AID 1770); further: nearly all actives have a fitted effect of over 65% in size; further: potency means the concentration at half of the fitted maximal effect
# Summary of the method: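 25 nM Clk4 with 100 uM RS repeat peptide and 1 uM ATP (final) in Tris pH7.5, 10 mM MgCl2, 4.5 h at room temperature. Remaining ATP measured by Kinase-Glo luciferase luminescence.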
# [10] = target: Ubiquitin carboxyl-terminal hydrolase 1 (Homo sapiens) (UniProt O94782); assay: Inhibitors of USP1/UAF1: Pilot qHTS (AID 504865); further: nearly all actives have a fitted effect of over 35% in size; further: potency means the concentration at half of the fitted maximal effect
# Summary of the method: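 USP1/UAF1 complex at 1 nM preincubated 15 min at room temperature with compound, then Ub-Rho substrate added at 150 nM final. Fluorescence (480/540 nm) read kinetically in 50 mM HEPES pH 7.8, 0.5 mM EDTA, 1 mM TCEP, 0.1 mg/ml BSA, 0.01% Tween-20.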
# [11] = NFAT Signaling Pathway (AID 444; active means well fitted curve in either direction with a large enough effect, not every such curve was filed as active;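 further: carbachol stimulus at about its EC50 of 1 µM final; on the % scale 0 is the no-effect control and ±100 the full control effect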); settings: Jurkat NFAT-bla M1, carbachol, beta-lactamase ratio, 5 h; at 7.69 µM (top of the series) unless noted
# Summary of the method: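 Jurkat cells with NFAT-driven β-lactamase reporter and co-expressed M1 receptor, stimulated with carbachol (final 1 uM, ~EC50), compound titration, 5 h at 37 °C. CCF4 loaded 1 h at RT; 460/530 nm ratio gave %activity and AC50.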
# [12] = Stat Signaling Pathway (AID 446; active means well fitted curve in either direction with a large enough effect, not every such curve was filed as active;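 further: ME-180 cervical cancer cells given 40 pM IL-6 alongside compound; SIE-controlled beta-lactamase reporter measured as 460/530 nm FRET emission ratio; on the % scale 0 is the no-effect control and ±100 the full control effect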)
# Summary of the method: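 IL-6/STAT signaling read in ME-180 cells via an SIE beta-lactamase reporter. Stimulus was 40 pM IL-6 (its AC50) for 5 hrs, so both activation and inhibition register.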
# [13] = target: 3',5'-cyclic-AMP phosphodiesterase 4B (Homo sapiens) (UniProt Q07343); assay: qHTS Assay for Inhibitors of PDE-IV (AID 607; active means well fitted activation curve with a large enough effect in the main read-out, with a control signal flat, not every such curve was filed as active; further: % of control where 0% means no effect)
# Summary of the method: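 Live HEK293 cells with a modified cyclic nucleotide-gated (CNG) channel report intracellular cAMP via membrane-potential dye fluorescence (ex 535/em 590 nm). Endogenous PDE-IV was targeted. Compounds were tested at up to 22.9 uM final; RO 20-1724 100 uM served as control.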
# [14] = target: Cytochrome P450 2C9 (Homo sapiens) (UniProt P11712); assay: qHTS Assay for Inhibitors and Substrates of Cytochrome P450 2C9 (AID 883); further: on the % scale 0 is the no-effect control and ±100 the full control effect; nearly all actives have a fitted effect of over 60% in size
# Summary of the method: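 Human CYP2C9 (10nM) with Luciferin-H at 100uM (its KM) in 25mM KPO4; compound preincubated 10 min at 37C, then NADPH regeneration for 60 min at 37C. Luciferin read by luminescence after detection reagent; normalized to 57uM sulphaphenazole as full inhibition.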
# [15] = target: Dual specificity protein kinase CLK4 (Homo sapiens) (UniProt Q9HAZ1); assay: qHTS Assay for Inhibitors of CDC-like Kinase 4 (ADP-FP Assay) (AID 1795);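 further: recombinant human CLK4 phosphorylating RS repeat peptide at 1 µM ATP; on the % scale 0 is the no-effect control and ±100 the full control effect; nearly all actives have a fitted effect of over 60% in size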
# Summary of the method: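 Recombinant Clk4 (6.25 nM) phosphorylated 100 uM RS repeat peptide with 1 uM ATP in 25 mM Tris pH 7.5, 10 mM MgCl2, 0.5 mM EGTA, 2.5 mM DTT, 0.01% Triton X-100 for 1 h. ADP was detected by Transcreener ADP2 competitive fluorescence polarization after 30 min at room temperature.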
# [16] = AP1 Signaling Pathway (AID 357; active means well fitted curve in either direction with a large enough effect, not every such curve was filed as active; further: on the % scale 0 is the no-effect control and ±100 the full control effect); settings: ME-180 AP-1-bla reporter, EGF-induced, beta-lactamase ratio, 5 h; at 7.69 µM (top of the series) unless noted
# Summary of the method: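 AP-1-bla ME-180 cells with beta-lactamase reporter under AP-1 response element, stimulated with EC50 EGF; compounds titrated, 5 hours at 37 degrees Celsius. CCF4 read at 460/530 nm ratio; positive and negative modulators judged by AC50.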
# [17] = target: Cytochrome P450 2D6 (Homo sapiens) (UniProt P10635); assay: qHTS Assay for Inhibitors and Substrates of Cytochrome P450 2D6 (AID 891); further: potency means the concentration at half of the fitted maximal effect; nearly all actives have a fitted effect of over 60% in size
# Summary of the method: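 Human CYP2D6 (5 nM) with 30 uM Luciferin-ME EGE (at Km) in 100 mM KPO4, compound preincubated 10 min, then NADPH regeneration system for 60 min at room temperature. Luciferin read by luminescence; normalized to 1.43 uM quinidine.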
# [18] = qHTS Assay for Identification of Small Molecule Agonists for Hypoxia Response Element Signaling Pathway (AID 914; active means well fitted activation curve with a large enough effect in the signal ratio, with a control signal flat, not every such curve was filed as active; the % refers to the signal ratio; further: % of control where 0% means no effect); settings: ME-180 (cervical carcinoma) HRE-bla reporter, beta-lactamase ratio, CoCl2, 17 h; activation: active compounds read high
# Summary of the method: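 HRE-bla ME-180 assay for agonist-like enhancement of an EC50 CoCl2 stimulus: 17 h at 37 degrees Celsius, CCF4 for 2.5 h, ratiometric 460/530 nm signal converted to %Activity and fitted to AC50.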
# Sequence of Ubiquitin carboxyl-terminal hydrolase 1 (Homo sapiens) (O94782 whole entry, looked up): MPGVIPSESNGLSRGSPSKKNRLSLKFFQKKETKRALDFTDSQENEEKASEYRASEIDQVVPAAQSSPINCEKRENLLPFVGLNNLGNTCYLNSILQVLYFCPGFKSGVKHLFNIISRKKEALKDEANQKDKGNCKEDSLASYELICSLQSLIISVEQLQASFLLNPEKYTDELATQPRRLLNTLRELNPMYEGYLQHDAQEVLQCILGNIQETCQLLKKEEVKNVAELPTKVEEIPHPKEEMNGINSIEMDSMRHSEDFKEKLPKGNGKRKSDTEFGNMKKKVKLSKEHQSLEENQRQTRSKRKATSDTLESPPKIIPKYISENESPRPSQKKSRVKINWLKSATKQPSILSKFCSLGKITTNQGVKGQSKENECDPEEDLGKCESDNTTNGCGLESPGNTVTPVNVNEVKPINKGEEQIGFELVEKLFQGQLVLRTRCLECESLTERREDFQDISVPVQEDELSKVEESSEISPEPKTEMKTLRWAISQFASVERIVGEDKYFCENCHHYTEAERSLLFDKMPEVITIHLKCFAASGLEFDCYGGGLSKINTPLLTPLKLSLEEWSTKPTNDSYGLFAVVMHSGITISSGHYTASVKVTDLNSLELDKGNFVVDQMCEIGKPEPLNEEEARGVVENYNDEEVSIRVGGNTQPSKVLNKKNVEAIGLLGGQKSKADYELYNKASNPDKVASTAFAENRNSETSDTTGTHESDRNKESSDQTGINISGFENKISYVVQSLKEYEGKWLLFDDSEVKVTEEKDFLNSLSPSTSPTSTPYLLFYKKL
# Sequence of Lysosomal acid glucosylceramidase (Homo sapiens) (P04062 whole entry, looked up): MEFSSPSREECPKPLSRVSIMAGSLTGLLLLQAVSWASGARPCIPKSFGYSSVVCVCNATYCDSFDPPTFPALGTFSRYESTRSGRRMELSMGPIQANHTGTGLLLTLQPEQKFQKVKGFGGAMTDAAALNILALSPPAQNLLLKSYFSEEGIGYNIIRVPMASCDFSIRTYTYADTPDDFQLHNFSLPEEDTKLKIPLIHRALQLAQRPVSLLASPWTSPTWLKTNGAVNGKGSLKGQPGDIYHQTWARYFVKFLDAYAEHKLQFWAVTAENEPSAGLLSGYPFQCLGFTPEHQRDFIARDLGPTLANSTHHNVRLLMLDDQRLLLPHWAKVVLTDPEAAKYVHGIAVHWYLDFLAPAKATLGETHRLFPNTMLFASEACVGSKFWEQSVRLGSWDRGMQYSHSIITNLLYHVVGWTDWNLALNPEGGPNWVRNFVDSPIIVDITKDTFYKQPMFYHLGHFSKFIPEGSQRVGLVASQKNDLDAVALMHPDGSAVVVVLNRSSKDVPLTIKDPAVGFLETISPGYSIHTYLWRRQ
# Sequence of Glucocorticoid receptor (Homo sapiens) (P04150 whole entry, looked up, the tested form may be a part): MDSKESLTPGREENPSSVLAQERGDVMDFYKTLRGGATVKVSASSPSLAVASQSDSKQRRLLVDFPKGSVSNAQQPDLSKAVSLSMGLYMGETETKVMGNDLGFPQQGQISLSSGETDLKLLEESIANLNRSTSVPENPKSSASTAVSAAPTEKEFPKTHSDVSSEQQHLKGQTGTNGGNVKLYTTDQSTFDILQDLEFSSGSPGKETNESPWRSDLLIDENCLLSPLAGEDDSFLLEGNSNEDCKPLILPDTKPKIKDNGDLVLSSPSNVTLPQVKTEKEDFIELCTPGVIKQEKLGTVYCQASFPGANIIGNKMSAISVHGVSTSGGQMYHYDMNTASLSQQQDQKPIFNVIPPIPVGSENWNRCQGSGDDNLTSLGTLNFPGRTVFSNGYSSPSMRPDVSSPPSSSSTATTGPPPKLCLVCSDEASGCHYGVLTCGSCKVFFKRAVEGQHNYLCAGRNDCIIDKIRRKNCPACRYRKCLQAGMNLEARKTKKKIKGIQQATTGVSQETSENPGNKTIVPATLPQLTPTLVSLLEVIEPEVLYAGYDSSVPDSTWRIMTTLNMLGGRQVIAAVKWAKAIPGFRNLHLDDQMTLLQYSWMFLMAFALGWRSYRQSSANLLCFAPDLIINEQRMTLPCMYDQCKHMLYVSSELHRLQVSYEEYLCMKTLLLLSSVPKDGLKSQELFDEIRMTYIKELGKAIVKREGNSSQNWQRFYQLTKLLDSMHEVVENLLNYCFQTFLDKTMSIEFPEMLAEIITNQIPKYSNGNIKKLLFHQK
# Sequence of Dual specificity protein kinase CLK4 (Homo sapiens) (Q9HAZ1 whole entry, looked up): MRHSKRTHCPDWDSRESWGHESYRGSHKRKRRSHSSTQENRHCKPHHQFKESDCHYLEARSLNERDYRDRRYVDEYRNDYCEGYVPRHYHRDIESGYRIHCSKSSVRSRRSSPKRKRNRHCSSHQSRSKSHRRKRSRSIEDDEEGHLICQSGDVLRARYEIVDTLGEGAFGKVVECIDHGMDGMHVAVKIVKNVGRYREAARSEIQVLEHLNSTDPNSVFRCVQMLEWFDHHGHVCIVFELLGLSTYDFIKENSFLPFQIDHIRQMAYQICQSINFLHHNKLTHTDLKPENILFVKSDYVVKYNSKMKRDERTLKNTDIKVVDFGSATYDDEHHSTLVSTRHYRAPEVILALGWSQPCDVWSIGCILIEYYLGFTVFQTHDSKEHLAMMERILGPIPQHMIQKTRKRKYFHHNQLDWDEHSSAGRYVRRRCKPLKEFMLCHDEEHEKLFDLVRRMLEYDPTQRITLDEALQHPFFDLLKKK
# Sequence of Cytochrome P450 3A4 (Homo sapiens) (P08684 whole entry, looked up): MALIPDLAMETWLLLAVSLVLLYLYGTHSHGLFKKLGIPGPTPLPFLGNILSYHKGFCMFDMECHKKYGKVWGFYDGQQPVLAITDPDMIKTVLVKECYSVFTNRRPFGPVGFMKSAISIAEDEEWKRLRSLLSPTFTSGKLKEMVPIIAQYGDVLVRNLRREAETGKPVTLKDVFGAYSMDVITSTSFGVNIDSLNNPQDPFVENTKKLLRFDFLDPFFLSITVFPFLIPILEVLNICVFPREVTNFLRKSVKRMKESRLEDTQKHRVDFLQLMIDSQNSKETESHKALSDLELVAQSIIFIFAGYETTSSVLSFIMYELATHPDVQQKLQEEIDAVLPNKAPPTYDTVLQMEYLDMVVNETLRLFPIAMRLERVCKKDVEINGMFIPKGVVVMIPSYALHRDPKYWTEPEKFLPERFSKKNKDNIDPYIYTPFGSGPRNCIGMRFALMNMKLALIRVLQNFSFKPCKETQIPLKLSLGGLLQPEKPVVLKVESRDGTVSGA
# Sequence of Cytochrome P450 2C19 (Homo sapiens) (P33261 whole entry, looked up): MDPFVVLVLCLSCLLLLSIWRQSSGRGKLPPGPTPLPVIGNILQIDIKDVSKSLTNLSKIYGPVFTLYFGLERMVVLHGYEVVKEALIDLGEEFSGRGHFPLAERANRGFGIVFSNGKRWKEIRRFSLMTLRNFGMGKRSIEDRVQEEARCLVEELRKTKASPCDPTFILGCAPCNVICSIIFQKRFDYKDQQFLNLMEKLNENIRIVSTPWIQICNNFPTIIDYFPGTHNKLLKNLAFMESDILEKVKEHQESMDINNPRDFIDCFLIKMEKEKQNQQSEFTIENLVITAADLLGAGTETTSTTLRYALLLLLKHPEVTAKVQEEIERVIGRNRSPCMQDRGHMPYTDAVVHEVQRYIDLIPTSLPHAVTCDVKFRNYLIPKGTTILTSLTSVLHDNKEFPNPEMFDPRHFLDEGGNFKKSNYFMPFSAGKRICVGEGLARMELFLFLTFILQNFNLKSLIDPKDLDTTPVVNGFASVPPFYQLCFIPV
# Sequence of Cytochrome P450 1A2 (Homo sapiens) (P05177 whole entry, looked up): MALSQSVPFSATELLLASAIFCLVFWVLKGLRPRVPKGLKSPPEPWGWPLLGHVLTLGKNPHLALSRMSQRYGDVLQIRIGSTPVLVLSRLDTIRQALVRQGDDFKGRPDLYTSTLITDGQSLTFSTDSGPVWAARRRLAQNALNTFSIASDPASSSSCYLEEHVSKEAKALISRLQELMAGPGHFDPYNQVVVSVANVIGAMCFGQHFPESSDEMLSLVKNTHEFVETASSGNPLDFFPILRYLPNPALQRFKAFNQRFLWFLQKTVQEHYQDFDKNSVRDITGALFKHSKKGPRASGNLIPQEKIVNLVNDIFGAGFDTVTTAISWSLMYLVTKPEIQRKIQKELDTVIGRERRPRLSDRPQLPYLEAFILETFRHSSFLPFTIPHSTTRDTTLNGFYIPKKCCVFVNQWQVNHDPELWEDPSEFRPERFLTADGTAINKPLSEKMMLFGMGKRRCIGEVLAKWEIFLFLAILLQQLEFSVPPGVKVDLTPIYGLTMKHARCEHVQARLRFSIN
# Sequence of Cytochrome P450 2D6 (Homo sapiens) (P10635 whole entry, looked up): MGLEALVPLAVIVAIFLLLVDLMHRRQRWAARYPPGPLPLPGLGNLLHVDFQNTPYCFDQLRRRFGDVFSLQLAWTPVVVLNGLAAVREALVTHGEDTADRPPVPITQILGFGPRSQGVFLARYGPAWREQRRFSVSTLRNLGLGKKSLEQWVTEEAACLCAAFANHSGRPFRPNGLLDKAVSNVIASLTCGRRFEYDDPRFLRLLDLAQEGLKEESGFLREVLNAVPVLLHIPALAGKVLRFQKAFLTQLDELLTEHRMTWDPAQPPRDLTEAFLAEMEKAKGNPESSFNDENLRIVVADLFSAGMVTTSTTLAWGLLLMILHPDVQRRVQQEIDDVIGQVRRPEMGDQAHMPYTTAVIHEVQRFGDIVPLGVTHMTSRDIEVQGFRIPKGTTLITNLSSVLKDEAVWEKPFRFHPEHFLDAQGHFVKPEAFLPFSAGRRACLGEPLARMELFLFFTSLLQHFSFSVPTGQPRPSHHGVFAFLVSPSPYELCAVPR
Compound,Potency [1] [µM],Potency [2],Potency [3] [µM],Potency [4] [µM],Potency [5],Potency [6],outcome [7],Potency [8],Potency [9],Potency [10],"activity change, negative = inhibition [11] [%]",outcome [12],Potency [13],"activity change, negative = inhibition [14]",Potency [15],"activity change, negative = inhibition [16] [%]",Potency [17],activation [18] [%]
Cc1ccccc1-c1ccc2ncnc(-n3ccnc3)c2c1,> 11.4,0.794 µM (active),> 46,> 46,inactive,0.501 µM (active),inactive,2 µM (active),7.94 µM (active),inactive,,,,,,,,
COc1ccc(CNc2cc(-c3cccc(NS(C)(=O)=O)c3)ncn2)c(OC)c1,> 11.4,15.8 µM (active),> 46,,inactive,,inactive,,inactive,inactive,-10.4,inactive,inactive,30.9% [at 2.29 µM],inactive,,,
Cc1cccc(CNc2ncncc2-c2ccccc2C)c1,,2.51 µM (active),> 46,,inactive,0.398 µM (active),inactive,,inactive,inactive,-10.9,inactive,,,inactive,-10,3.98 µM (active),
CCNc1ncc2nc(C)c(=O)n(CCc3ccccc3)c2n1,> 11.4,1.58 µM (active),> 9.22,> 46,inactive,,inactive,0.316 µM (active),7.94 µM (active),inactive,-12.8,inactive,,,,-15.2,,
O=c1c(CCc2ccccc2)nc2cnc(N3CCOCC3)nc2n1-c1ccccc1,> 11.4,,> 9.22,> 46,inactive,,,,inactive,inactive,1.96,inactive,,,,1.07,,-5.71
O=c1c(CCc2ccccc2)nc2cncnc2n1Cc1ccccc1,> 11.4,,> 46,> 46,inactive,,,,inactive,inactive,-4.57,inactive,,,inactive,,,
FC(F)(F)c1ccccc1-c1nc(NCc2cccnc2)c2ccccc2n1,> 11.4,2 µM (active),> 46,> 46,inactive,2 µM (active),inactive,3.98 µM (active),inactive,12.6 µM (active),3.45,inactive,,,,5.72,,
